# Nrf2 inh: inhibitors of Nrf2 signaling. A549 ARE-Fluc reporter, luciferase luminescence, 18-24 h. Potency, µM (doses to about 46 µM), most hits filed as inhibitors. 360,000 tested, 2.1% active. AID 504444; further: nearly all actives have a fitted effect of over 60% in size
#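 Cells were seeded and rested 2 h, then exposed to compounds for 18-24 h. CellTiter-Fluor was read first as a viability measure. BugLite was added 15 min before the final luminescent read of ARE-luciferase activity in A549 cells.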
# Nrf2 ARE act: activators of Nrf2 (ARE) signaling; 410,000 tested, 0.31% active; Potency, µM (series often up to 46.1 µM), actives largely listed as activators; AID 624171; AREc32 ARE-luciferase reporter (MCF7-derived line), luminescence, 24 h; further: nearly all actives have a fitted effect of over 65% in size
#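 AREc32 cells carrying an ARE-driven firefly luciferase, 1000 cells/well in OPTI-MEM with 5% FBS, dosed after overnight attachment and incubated 24 hr at 37 deg C. Steady-Glo luminescence read after 30 min at RT.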
# ELG1 DNA repair: blocks ELG1-dependent DNA repair in HEK293T cells; AID 504467; HEK293T ELG1-luciferase reporter, luminescence, 16 h; DNA damage induced by 5-fluorouridine; Potency, µM (top dose mostly 46.1 µM), hits mostly inhibitors; 330,000 tested, 2.3% active; further: nearly all actives have a fitted effect of over 55% in size
#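 In this reporter screen, reduction of luminescence relative to DMSO vehicle indicated activity. Compounds and 5-fluorouridine were added together to 2,000 cells per well, incubated for 16 hr at 37 °C, then developed with ONE-Glo.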
# A549 tox: kills or reduces viability of A549 cells in Nrf2 counter-screen. A549 ARE-Fluc cells, CellTiter-Fluor viability, 18-24 h. Potency, µM (top dose mostly 46 µM), hits mostly inhibitors. 390,000 tested, 0.16% active. AID 504648
#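 A549 ARE_Fluc cells in 5% FBS OPTI-MEM were exposed to compounds in concentration-response for 18-24 h at 37 deg C. Viability was read by CellTiter-Fluor fluorescence (Ex 405/Em 525) after 30 min, before the luciferase read.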
# A number is an active result; i = inactive; ? = inconclusive; nt = no result shown. Hits are enriched below; roughly 3.7% of the tested compounds scored in any of these assays. The call rests on the fitted dose curve; in most records, active means well fitted curve in the direction sought with a large enough effect; inconclusive means small, poorly fitted or top-dose-only effect, or another doubt; inactive means no such curve, though single readings can be large; an effect the other way counts as inactive or inconclusive.
SMILES,Nrf2 inh,Nrf2 ARE act,ELG1 DNA repair,A549 tox
COc1ccc(C)c2sc(N3CCN(C(=O)c4ccco4)CC3)nc12,nt,i,nt,i
CCN(CC)S(=O)(=O)c1cccc(NC(=O)C2SC(=Nc3ccc(C)cc3C)C(C(=O)NC(C)COC)=C2N)c1 (stereo not drawn),21µM,i,?,?
CCC(C(=O)N(C)Cc1ccccc1)n1nc(C)c2sc3ccccc3c2c1=O (stereo not drawn),?,i,nt,i
CCCCc1ccc(NC(=O)c2ccc(NS(C)(=O)=O)cc2)cc1,i,i,i,i
COc1cc(OC)c(NC(=O)c2c3c(nc4ccccc24)C(=O)N(C2CCCCC2)C3)cc1Cl,13µM,i,nt,i
CN(C)c1ccc(CNC(=O)CN2CCSc3ccc(S(=O)(=O)N(C)C)cc32)cc1,nt,i,nt,i
COc1cccc(CNC(=O)c2ccc3nc(-c4ccccc4)c(-c4ccccc4)nc3c2)c1OC,nt,i,nt,i
Cn1cc(S(=O)(=O)c2ccccc2)c(=O)c2cc(F)c(N3CCN(c4ccccc4)CC3)cc21,i,i,nt,i
O=Cc1ccc(-c2ccccc2C(=O)O)o1,i,i,i,i
COCCN1CCN(c2c(C)c(C)nc3cc(-c4cccc(OC)c4)nn23)CC1,i,i,nt,i
O=C(Nc1ccccc1C(=O)N/N=C/c1ccco1)c1ccccc1,i,3.55µM,i,i
Cc1ccc(N2CCN(S(=O)(=O)c3ccc4c(c3)CC(=O)N4)CC2)cc1,i,nt,nt,i
CN(C)S(=O)(=O)c1cccc(NC(=O)Cc2ccc(-c3ccccc3)cc2)c1,13µM,i,i,?
